# A selection: hits, their analogues and other compounds. The true share with any hit is near 2.2%.
# Abeta yeast res: A-beta toxicity reversal in yeast. yeast expressing A-beta42, growth rescue, OD600, 48 h; response scale: 0% DMSO, 100% iron-clioquinol control. Potency, µM (series often up to 46.1 µM), usual class: activators. 410,000 tested, 0.063% active. AID 1347071; also: nearly all actives have a fitted effect of over 55% in size
#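 Yeast A-beta toxicity model in growth medium with pinned compounds, 48 h at 30 C; growth read as absorbance at 600 nm. Normalized to FeCl3/clioquinol equimolar mix (positive) and DMSO (negative).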
# FUS yeast rescue: rescues growth of FUS-expressing yeast; S. cerevisiae FUS-expressing, growth rescue, OD600, 24 h; Potency, µM (titrated, usually from 76.6 µM), hits mostly activators; 390,000 tested, 0.24% active;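 also: plate controls were DMSO vehicle for no effect and reference control for full effect; nearly all actives have a fitted effect of over 55% in size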
#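 Compound concentration series was pinned onto galactose-induced FUS-expressing yeast seeded at OD 0.005. Plates sat 24hr at 30C; absorbance at 600 nm gave growth. DMSO served as background control.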
# TDP-43 yeast inh: TDP-43 toxicity inhibition in yeast | TDP-43 expressing yeast growth rescue, BacTiter-Glo, 24 h | Potency, µM (series often up to 46.1 µM), for inactives: top-dose growth rescue (activation), usual class: activators | 410,000 tested, 1.8% active; also: % of control where 0% means no effect; nearly all actives have a fitted effect of over 50% in size
#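 Growth rescue of TDP-43-toxic yeast measured as ATP luminescence (BacTiter-Glo). Cells grown to mid-log in raffinose, induced in galactose at OD600=0.02, exposed to compound 24 hr at 30 deg C.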
# aSyn rescue: rescues yeast growth from alpha-synuclein toxicity; Yeast expressing alpha-synuclein, growth rescue, BacTiter-Glo, 24 h; Potency, µM (top dose mostly 46.1 µM), for inactives: top-dose growth rescue (activation), most hits filed as activators; 370,000 tested, 0.14% active; AID 652106; also: % of control where 0% means no effect; nearly all actives have a fitted effect of over 65% in size
#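 Readout is rescue of growth in alpha-synuclein-expressing yeast, so inhibitors of toxicity appear as activators. Growth after 24 hr at 30 deg C in galactose medium is quantified by luminescence.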
# Mito fusion act: inhibitors of mitochondrial division or activators of mitochondrial fusion; S. cerevisiae fusion-defective mutant growth rescue, CellTiterGlo 48 h; 320,000 tested, 0.23% active; Potency, µM (highest dose often 46.1 µM), for the others: top-dose growth rescue (activation), most hits filed as activators; also: % of control where 0% means no effect; nearly all actives have a fitted effect of over 45% in size
#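 Yeast fusion mutant, YPEG (non-fermentable carbon), compound, 48 h at 37C non-permissive; CellTiterGlo added, 10 min RT, luminescence read. Rescued growth = division inhibition.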
# The depositor's hits bear a star; i = inactive; u = inconclusive; x = no result given; ! = not confirmed by another sample; [ ] = another dose, or the depositor's remark. Calls follow the shape of the dose curve; as a rule, active = well fitted curve in the direction sought with a large enough effect; inconclusive = small, poorly fitted or top-dose-only effect, or another doubt; inactive = no such curve, though single readings can be large; an effect the other way counts as inactive or inconclusive. Potency is read from the fitted curve at half-maximal effect.
SMILES,Abeta yeast res,FUS yeast rescue,TDP-43 yeast inh,aSyn rescue,Mito fusion act
COCCCNc1nc2ccccc2nc1NS(=O)(=O)c1cccc(C)c1,i,i,14µM*,-5%,9%
COc1ccc(-c2nc(CSCC(=O)N3CCN(c4cccc(C)c4)C(C)C3)c(C)o2)cc1OC (configuration not stated),i,u,22µM*,8%,9%
COc1cccc(-n2c(=O)c3c4c(sc3n(Cc3ccc(F)cc3Cl)c2=O)CCCC4)c1,i,i,14%,x,x
COc1cccc(/C=C/c2nc(C#N)c(N3CCCCC3)o2)c1,i,i,16µM*,x,x
CC(C)CN(CCCNC(=O)CN1N=C(c2ccccc2)CCC1=O)CC(C)C,i,i,-2%,x,x
Cc1ccc(Cl)c(Nc2ccccc2C(=O)O)c1Cl,i,i,u,-17%,5.2µM*!
COc1cccc2cc(C(C)=O)oc12,i,i,u,2%,3%
COc1ccc(S(=O)(=O)Nc2ccc3c(c2)C(=O)N([C@H](C)CO)C[C@H](C)[C@@H](CN(C)S(=O)(=O)c2ccc(F)cc2)O3)cc1,i,u,27%,-2%,x
CCCC1CCC2(CCC(=O)N2CCSc2ccccc2)CC1 (configuration not stated),x,i,x,x,x
Cc1ccc(C)c(Nc2nnc(-c3ccc(C)c(S(=O)(=O)N4CCN(C)CC4)c3)c3ccccc23)c1,i,i,3%,x,x
CN1C(C(=O)Nc2ccccn2)=C(O)c2ccccc2S1(=O)=O,i,i,u,-41%,16µM*!
Cc1ccc(NS(=O)(=O)c2ccc(Cl)s2)nc1,i,i,3%,2%,7%
O=S(=O)(c1ccc2oc(=S)[nH]c2c1)N1CCCCC1,i,i,27%,-11%,7%
CCOC(=O)c1c(-c2ccc(C)cc2)csc1NC(=O)CCN1CCOCC1,i,x,4%,1%,13µM*
Cc1cc(SCC(=O)NC(=O)NCc2ccco2)nc2c(C)cccc12,i,u,-9%,11µM*,-1%
CCCCC1Cc2[nH][nH]c(=O)c2C(c2ccc(Cl)cc2)O1 (configuration not stated),i,u,11µM*,-5%,x
O=C(O)c1cccc(-c2ccc3c(c2)OCO3)c1,i,i,13µM*,17%,1%
O=C(Nc1nnc(C2=COCCO2)o1)c1cccc([N+](=O)[O-])c1,i,i,9%,-2%,-1%
COCc1cc(=O)[nH]c(-c2csc(C)n2)n1,i,i,5%,0%,3%
CN1C(=O)CC(c2ccco2)Sc2ccccc21 (configuration not stated),i,u,3%,-1%,-9%
CCn1c(=O)c2sccc2n2c(CCCC(=O)N3CCN(c4ccc(OC)cc4)CC3)nnc12,i,i,14%,x,x
O=c1oc2cc(Br)ccc2n1CSC1=NCCS1,i,i,13µM*,-8%,14%
CCOc1cc(OCC)cc(C(=O)NC(=S)Nc2cccc(C(F)(F)F)c2)c1,i,x,9%,-21%,-2%
COc1ccc2sc(-c3ccc(N(C)C)cc3)c(C#CCCO)c2c1,i,u,35µM*,7%,u
COC(=O)[C@]12C[C@H](CC(=O)N3CCCC3)C(=O)N(Cc3ccc(Cl)cc3Cl)C1=C[C@H](C(C)(C)C)O[C@@H]2C,x,18µM*,x,x,x
SMILES,Abeta yeast res,FUS yeast rescue,TDP-43 yeast inh,aSyn rescue,Mito fusion act
Cc1ccc(C(=O)Nc2ccc(C(=O)O)cc2)cc1S(=O)(=O)N1CCC(C)CC1,i,i,13%,x,x
CN1OC[C@@H]2CN(C(=S)NCCc3ccccc3)[C@H](c3ccccc3Br)C[C@@H]21,i,i,13µM*,0%,x
COc1ccc([C@H]2CC(=O)C=C(c3ccc4cc[nH]c4c3)C2)cc1,i,i,25µM*,0%,u
CC(=O)Nc1c(C)nn(-c2ccccc2)c1N1CCC(C(=O)NCc2ccccc2Cl)CC1,i,i,u,x,x
O=S(=O)(c1cc(Cl)ccc1Cl)N1CCCC1,i,i,29%,7%,9%
O=C(CS(=O)(=O)c1cccc2nsnc12)Nc1ccccc1,i,i,0%,3%,x
Cc1ccccc1NC(=O)c1cc(=O)c2ccccc2o1,i,i,13µM*,-10%,1%
COc1ccc(Cl)cc1NC(=O)CCc1ccccc1,i,i,8.9µM*,1%,4%
COc1ccc2c(c1)C(=O)CC(c1ccc(OC)c(OC)c1)O2 (configuration not stated),i,i,15%,2%,2%

# Assay outcomes as filed in PubChem.
